# Laboratory results reported in PubChem BioAssay AID902 (National Center for Advancing Translational Sciences (NCATS), 2007).
# Several values for one entry are separate records, joined by “and”; a condition that tells them apart may be missing. Equal values may be shown once. In all, about 130,000 compounds went through this assay and about 1,900 (1.5%) were called active. About 5% were inconclusive and are not listed. Calls come from the whole dose curve; as a rule, active = well fitted cell-killing curve with a large enough effect; inconclusive = small, poorly fitted or top-dose-only effect; inactive = no such curve, though single readings can be large or run the other way. For the sample, actives were picked, then their nearest neighbours and some compounds at random. Some structures have more than one record in an assay (separate samples or runs), and their calls can disagree.
# Test: qHTS Screen for Compounds that Selectively Target Cancer Cells with p53 Mutations: Cytotoxicity of p53ts Cells at the Nonpermissive Temperature; note: nearly all actives have a fitted effect of over 55% in size
# Settings: H1299-p53A138V viability at 39C, ATP luminescence, 24 h; series mostly up to 46.1 µM; activity change, negative = cell killing: at the top concentration
# % is set by controls: 0 for no effect and ±100 for the full control effect; potency is the fitted concentration of half-maximal effect.
SMILES,"activity change, negative = cell killing",Potency
Cc1cccc(C2CC(=O)Oc3c2c(=O)n(C)c2ccccc32)c1 (stereo unspecified),-9.6% (inactive),–
CC(C)n1c(-c2cccs2)nc2ccccc21,-17.5% (inactive),–
CCCCOc1ccc(Cn2c(=O)oc3ccc(C)cc32)cc1OC,-6.89% (inactive),–
C=CC(=O)c1ccc2ccccc2c1,–,10 µM (active)
CCN(CCCNC(=O)c1ccc(Sc2ccc(C)cc2)c(NC(C)=O)c1)c1cccc(C)c1,-24.9% (inactive),–
CCc1ccc(NC(=O)C2CCCN2S(=O)(=O)c2ccc3nc(-c4ccccc4)[nH]c3c2)cc1 (stereo unspecified),-17.1% (inactive),–
CCOc1ccc(C(=O)/C=C/c2cn(CC(O)CN3CCCCCC3)c3ccccc23)cc1 (stereo unspecified),–,10 µM (active)
Cc1nn2c3cc(N4CCOCC4)ccc3nc2c2ccccc12,–,2 µM (active)
COc1ccc(CCN2C(=O)c3[nH]nc(-c4ccccc4O)c3C2c2ccc(C)cc2)cc1OC (stereo unspecified),-18.7% (inactive),–
COc1ccc(-n2ncc3c(N4CCCc5ccccc54)ncnc32)cc1,–,10 µM (active)
Cc1ccsc1C(=O)OCC(=O)c1cc2ccccc2o1,-18.4% (inactive),–
CCCS(=O)(=O)c1ncc(Cl)c(C(=O)Nc2scc(-c3ccccc3)c2C(=O)OCC)n1,–,7.94 µM (active)
COc1ccc(C(=O)Nc2onc3c2CCCC3)cc1,–,10 µM (active)
CCOc1ccc(NC(=O)c2c(NCc3cccc(OC)c3OC)sc3c2CCC3)cc1,27.5% (inactive),–
Cc1c(C(=O)N2CC(C)OC(C)C2)sc2nc(-c3ccccc3)cn12 (stereo unspecified),-12.2% (inactive),–
COc1ccc(C(=O)Nc2nncs2)c(OC)c1,-26.2% (inactive),–
O=C(Nc1cccc(NC(=O)c2ccco2)c1)c1cnccn1,-6.1% (inactive),–
Cc1cccc(C(=O)NCCc2nc3ccccc3n2Cc2ccccc2Cl)c1,-12.8% (inactive),–
CCOC(=O)c1c(S(=O)(=O)N2CCCC(C(=O)NCc3cccc(C)c3)C2)c(C)n(C)c1C (stereo unspecified),-3.53% (inactive),–
CC1=C(c2ccc(C)cc2)S(=O)(=O)NC1=NCCCN1CCN(c2cc(C)ccc2C)CC1,35.5% (inactive),–
CCOC(=O)c1scc(-c2ccccc2)c1S(=O)(=O)Nc1ccccc1F,-11.6% (inactive),–
C=CCn1c(C)cc(C(=O)CN2C(=O)c3ccccc3C2=O)c1C,–,12.6 µM (active)
CCN1C(=O)c2ccccc2S(=O)c2ccc(C(=O)NCc3ccc(F)cc3)cc21 (stereo unspecified),1.95% (inactive),–
COc1ccccc1C(=O)Nc1c(C(=O)N(C)Cc2ccccc2)sc2nc(C)c(Cl)c(C)c12,12.2% (inactive),–

SMILES,"activity change, negative = cell killing",Potency
COc1ccc(CNC(=O)c2ccc3c(O)c(S(=O)(=O)c4ccccc4)c(=O)[nH]c3c2)cc1,-10.2% (inactive),–
N#Cc1ccccc1-c1ccc2ncnc(NCc3cccnc3)c2c1,-2.85% (inactive),–
CCOc1ccc(-c2nnc(-c3ccco3)o2)cc1,–,12.6 µM (active)
Oc1c(C(c2ccccn2)N2CCOCC2)ccc2cccnc12 (stereo unspecified),–,12.6 µM (active)
Cc1ccccc1N1CC(c2nc3ccccc3[nH]2)CC1=O (stereo unspecified),3.63% (inactive),–
CSc1nn(Cc2cccc(C)c2)c(N)c1S(=O)(=O)c1ccccc1,50.6% (inactive),–
Cc1cccc2nc(-c3ccc(Cl)s3)c(Nc3ccc4c(c3)OCCO4)n12,-25.1% (inactive),–
Cc1ccccc1NC(=O)CNc1ccccc1N1CCCCC1,-4.42% (inactive),–
CN1CCC[C@@H]1CCO[C@](C)(c1ccccc1)c1ccc(Cl)cc1,–,inactive and 12.6 µM (active)
Cc1ccc(NC(=O)c2cccc(N(C)C)c2)cc1NC(=O)c1ccc(O)cc1,–,7.94 µM (active)
CCOc1ccc(N(Cc2ccccc2)C(=O)c2nc(SCC)ncc2Cl)cc1,-14.9% (inactive),–
O=C(CCn1ccc2cc(S(=O)(=O)N3CCCC3)ccc21)NCc1cccc(Cl)c1,-25.5% (inactive),–
Cc1ccc(CCNC(=O)c2ccc3c(c2)N(Cc2cc(C)ccc2C)C(=O)c2ccccc2S3=O)cc1 (stereo unspecified),1.71% (inactive),–
CCc1ccc(-n2nc(C)c3c(C)cc(=O)n(CC(=O)Nc4ccc(F)cc4C)c32)cc1,-8.83% (inactive),–
O=C(CSc1nccn1Cc1ccc(F)cc1)NCc1ccccc1,-19.3% (inactive),–
CCCN(C(=O)Cn1cc(S(=O)(=O)N2CCN(c3ccccc3F)CC2)c2ccccc2c1=O)c1cccc(C)c1,11.6% (inactive),–
Cc1ccc(F)cc1NC(=O)c1cccc(N(C)C)c1,-15.6% (inactive),–
O=C(CCOc1ccccc1)N(Cc1cccnc1)c1nc2ccc(Cl)cc2s1,2.01% (inactive),–
Oc1c(C(c2ccccc2Cl)N2CCOCC2)sc2nc(-c3ccco3)nn12 (stereo unspecified),-14% (inactive),–
CCS(=O)(=O)c1ncc(N(Cc2ccc(F)cc2)Cc2ccco2)c(C(=O)Nc2cc(C)ccc2C)n1,-4.76% (inactive),–
CCN(CC)S(=O)(=O)c1cccc(C(=O)Nc2ccccc2)c1,-12% (inactive),–
COC(=O)c1nc2ccccc2s1,5.71% (inactive),–
Cc1ccc(-c2nc(S(=O)(=O)c3ccc(C)cc3)c(N3CCCCCC3)o2)cc1,6.8% (inactive),–
COc1ccc(OCC(=O)Nc2cccc(C(=O)OCc3cc(=O)n4nc(C)sc4n3)c2)cc1,-9.88% (inactive),–

SMILES,"activity change, negative = cell killing",Potency
COc1ccccc1C1C(C(=O)N2CCCCC2)=C(C)Nc2nc3ccccc3n21 (stereo unspecified),-9.81% (inactive),–
Cc1c(NC(=O)Cc2ccccc2)cccc1-c1nc2cccnc2s1,0.432% (inactive),–
Cc1ccc(NC(=O)Cn2c(=O)n(-c3ccccc3)c(=O)c3c4c(sc32)CCCC4)cc1,–,12.6 µM (active)
CCc1cccc(NC(=O)Cn2nc(CC)n3c(cc4cc(C)ccc43)c2=O)c1,–,25.1 µM (active)
O=C(Cn1c(=O)sc2ccccc21)Nc1nc2c(s1)CCCC2,-3.55% (inactive),–
O=C(CN1CCN(c2ccccn2)CC1)N1CCc2ccccc21,19.6% (inactive),–
COC(=O)c1ccc2c(=O)n(CC3CCCO3)c(=S)[nH]c2c1 (stereo unspecified),9.84% (inactive),–
Cc1nnc(C)n1/N=C/c1ccc(C(C)C)cc1,-10.4% (inactive),–
Cn1c(=O)c2sccc2n2c(CCC(=O)NCc3ccccc3Cl)nnc12,-15.6% (inactive),–
COC(=O)c1ccc(-c2nc3cc(NC(C)=O)ccc3o2)cc1,-4.16% (inactive),–
CCN(CCCNC(=O)CSc1cc(=O)n(C)c2cc(Cl)ccc12)c1cccc(C)c1,3.74% (inactive),–
CSc1oc(-c2cccs2)nc1S(=O)(=O)c1ccc(Br)cc1,17.8% (inactive),–
Cc1ccc(Nc2ccc3cc(S(=O)(=O)N4CCCCC4)ccc3n2)cc1F,-9.86% (inactive),–
COc1ccc(Cn2c(=O)c3oc4ccccc4c3n(CC(=O)Nc3ccc(F)cc3F)c2=O)cc1,-13.5% (inactive),–
CCN(C(=O)c1sc2cc(OC)ccc2c1Cl)c1ccccc1,-4.72% (inactive),–
O=C(c1cccc(Cl)c1)N1CCN(CCc2ccncc2)CC1,0.144% (inactive),–
CCOC(=O)c1c(C)oc2nc(C)nc(Nc3ccc(CC)cc3)c12,12.3% (inactive),–
O=C(Cn1c(=O)nc(-c2ccccc2)c2cc(Cl)ccc21)NCc1ccc(Cl)cc1,–,10 µM (active)
COc1cc(CNCCSc2nnnn2C)ccc1OCc1c(F)cccc1Cl,-22.3% (inactive),–
CCc1cccc(-n2nnc(-c3nsc(NC(=O)c4ccc(C)cc4)n3)c2C)c1,7.17% (inactive),–
CC(C)CC(=O)NCC(c1ccc2c(c1)OCO2)N1CCN(c2ccc(F)cc2)CC1 (stereo unspecified),-5.69% (inactive),–
O=C(Nc1ccc(NC(=O)c2cccs2)cn1)c1ccco1,–,10 µM (active)
CCCCOc1ccc(C(=O)Nc2cccc(-c3nc4ccccc4o3)c2C)cc1,35.1% (inactive),–
CCOc1ccc(CCNC(=O)c2ccc3c(c2)sc2nc(-c4ccc(F)cc4)cn23)cc1OCC,-30% (inactive),–

SMILES,"activity change, negative = cell killing",Potency
O=C(Cc1ccccc1)Nc1sc2c(c1C(=O)Nc1ccc(Br)cc1)CCC2,14.3% (inactive),–
N#C/C(=C(/O)COC(=O)COc1ccc(Cl)cc1)c1nc2ccccc2[nH]1,–,20 µM (active)
CCC(C(=O)Nc1cccc(-c2nc3cccnc3s2)c1C)c1ccccc1 (stereo unspecified),18.6% (inactive),–
Cc1nc2sc(C(c3ccco3)N3CCOCC3)c(O)n2n1 (stereo unspecified),11.5% (inactive),–
CN(c1nc2ccccc2n2c(-c3ccco3)nnc12)S(=O)(=O)c1ccccc1,1.85% (inactive),–
CCOC(=O)C1CCN(c2csc3ccc(C)cc3c2=O)CC1,-18.6% (inactive),–
c1ccc(-c2noc(-c3cccs3)n2)nc1,–,15.8 µM (active)
Cc1ccc(N2CCN(C(=O)CCc3c(C)nc4c(c3C)c(=O)n(C)c(=O)n4C)CC2)c(C)c1,-9.58% (inactive),–
COc1cccc(-c2n[nH]c3c2C(c2cccc(O)c2)N(C)C3=O)c1 (stereo unspecified),4.1% (inactive),–
O=S(=O)(c1ccc(C2CCCCC2)cc1)N1CCN(c2ccc(Cl)c(Cl)c2)CC1,12.5% (inactive),–
CCOC(=O)c1c(S(=O)(=O)N2CCC(C(=O)NCc3ccccc3OC)CC2)c(C)n(C)c1C,12.3% (inactive),–
Cc1ccccc1CSCCNC(=O)C1CCN(S(=O)(=O)Cc2ccccc2)CC1,-6.07% (inactive),–
COc1ccccc1Nc1c2c(nc3ccc(NC(=O)/C=C/c4cc(OC)c(OC)c(OC)c4)cc13)CCCC2,–,15.8 µM (active)
COc1ccccc1N1CCN(C(=O)CN(Cc2ccc(Cl)cc2)S(C)(=O)=O)CC1,-9.34% (inactive),–
Cn1nnnc1SCCNCc1ccc(Cl)c(Cl)c1,11.3% (inactive),–
COC(=O)c1sc(NC(=O)c2ccc(OC)cc2OC)nc1C,–,0.316 µM (active)
Cc1ccc(S(=O)(=O)/N=C(/Nc2ccccn2)c2ccc(Cl)cc2)cc1,-15.9% (inactive),–
CCc1ccc(-n2nnc(-c3nc(-c4ccccc4)no3)c2C)cc1,-4.05% (inactive),–
NC(=O)CSc1oc(-c2cccs2)nc1S(=O)(=O)c1ccccc1,11.5% (inactive),–
Cc1cccc(CSc2nc3ccncc3n2CC(=O)N(C)C2CCCCC2)c1,-7.28% (inactive),–
CCOC(=O)c1cccc(NC(=O)c2cc(CN3CCCC3)on2)c1,-17.2% (inactive),–
CC(NC(=O)c1cc(Sc2ccc(F)cc2F)nc2ccccc12)c1ccccc1 (stereo unspecified),-22.5% (inactive),–
Cc1ccsc1C(=O)OCC(=O)c1cc(C)n(CC2CCCO2)c1C (stereo unspecified),–,7.94 µM (active)
COC(=O)c1ccccc1NS(=O)(=O)c1ccc2c(c1)CCCN2C(C)=O,26.2% (inactive),–
